# Experimental data: the supplement of paper PMC9694430
# Experiments:
# Assay in all cases: thermal shift delta Tm vs DMSO control; higher = stronger stabilization (binding)
# Conditions in all cases: 12.5 µM; protein concentration 2 µM
# LOC_OS01G57100-cb003 = test system: LOC_OS01G57100-cb003
# Summary of the method: (§1)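 Purified, E. coli-expressed rice kinase domain constructs were tested by differential scanning fluorimetry in 96-well plates: 19.5 μl of 2 μM kinase in 100 mM potassium phosphate pH 7.5, 150 mM NaCl, 10% glycerol, 5 × SYPRO Orange, plus compound in DMSO. Fluorescence was read from 25°C to 95°C at 0.05°C/s. Melting temperatures came from Boltzmann fits, and the shift is the triplicate mean relative to protein with DMSO alone.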
# LOC_OS01G60330-cb001 = test system: LOC_OS01G60330-cb001
# Summary of the method: as §1
# LOC_OS01G60700-cb002 = test system: LOC_OS01G60700-cb002
# Summary of the method: as §1
# LOC_OS01G63280-cb003 = test system: LOC_OS01G63280-cb003
# Summary of the method: as §1
# LOC_OS01G67340-cb003 = test system: LOC_OS01G67340-cb003
# Summary of the method: as §1
# LOC_OS01G70970-cb002 = test system: LOC_OS01G70970-cb002
# Summary of the method: as §1
# LOC_OS02G07810-cb001 = test system: LOC_OS02G07810-cb001
# Summary of the method: as §1
# LOC_OS02G08530-cb003 = test system: LOC_OS02G08530-cb003
# Summary of the method: as §1
# LOC_OS02G14120-cb001 = test system: LOC_OS02G14120-cb001
# Summary of the method: as §1
# LOC_OS02G17970-cb001 = test system: LOC_OS02G17970-cb001
# Summary of the method: as §1
# LOC_OS02G45750-cb003 = test system: LOC_OS02G45750-cb003
# Summary of the method: as §1
# LOC_OS02G54510-cb004 = test system: LOC_OS02G54510-cb004
# Summary of the method: as §1
# LOC_OS03G04050-cb001 = test system: LOC_OS03G04050-cb001
# Summary of the method: as §1
# LOC_OS03G12390-cb001 = test system: LOC_OS03G12390-cb001
# Summary of the method: as §1
# LOC_OS03G27990-cb004 = test system: LOC_OS03G27990-cb004
# Summary of the method: as §1
# LOC_OS03G50450-cb001 = test system: LOC_OS03G50450-cb001
# Summary of the method: as §1
# LOC_OS03G50810-cb003 = test system: LOC_OS03G50810-cb003
# Summary of the method: as §1
# LOC_OS04G35114-cb001 = test system: LOC_OS04G35114-cb001
# Summary of the method: as §1
# LOC_OS04G38480-cb003 = test system: T1, LOC_OS04G38480-cb003
# T1 sequence (whole entry): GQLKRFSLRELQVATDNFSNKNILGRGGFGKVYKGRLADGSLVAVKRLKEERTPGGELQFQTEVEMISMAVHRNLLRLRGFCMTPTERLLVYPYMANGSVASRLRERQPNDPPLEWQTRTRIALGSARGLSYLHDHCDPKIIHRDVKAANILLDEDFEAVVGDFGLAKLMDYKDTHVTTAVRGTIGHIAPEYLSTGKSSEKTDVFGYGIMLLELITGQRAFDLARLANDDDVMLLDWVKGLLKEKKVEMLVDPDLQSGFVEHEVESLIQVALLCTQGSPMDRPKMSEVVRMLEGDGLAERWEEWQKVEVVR
# Summary of the method: as §1
# LOC_OS04G41100-cb001 = test system: T2, LOC_OS04G41100-cb001
# T2 sequence (whole entry): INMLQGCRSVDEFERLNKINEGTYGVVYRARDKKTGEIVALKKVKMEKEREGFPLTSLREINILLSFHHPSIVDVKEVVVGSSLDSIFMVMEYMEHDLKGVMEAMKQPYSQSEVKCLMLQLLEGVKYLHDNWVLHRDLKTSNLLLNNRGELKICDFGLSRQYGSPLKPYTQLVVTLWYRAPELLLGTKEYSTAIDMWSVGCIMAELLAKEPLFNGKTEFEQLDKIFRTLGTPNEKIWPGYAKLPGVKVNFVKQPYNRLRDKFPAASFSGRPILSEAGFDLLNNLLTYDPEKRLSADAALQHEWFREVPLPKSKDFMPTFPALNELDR
# Summary of the method: as §1
SMILES,thermal shift delta Tm (LOC_OS01G57100-cb003),thermal shift delta Tm (LOC_OS01G60330-cb001),thermal shift delta Tm (LOC_OS01G60700-cb002),thermal shift delta Tm (LOC_OS01G63280-cb003),thermal shift delta Tm (LOC_OS01G67340-cb003),thermal shift delta Tm (LOC_OS01G70970-cb002),thermal shift delta Tm (LOC_OS02G07810-cb001),thermal shift delta Tm (LOC_OS02G08530-cb003),thermal shift delta Tm (LOC_OS02G14120-cb001),thermal shift delta Tm (LOC_OS02G17970-cb001),thermal shift delta Tm (LOC_OS02G45750-cb003),thermal shift delta Tm (LOC_OS02G54510-cb004),thermal shift delta Tm (LOC_OS03G04050-cb001),thermal shift delta Tm (LOC_OS03G12390-cb001),thermal shift delta Tm (LOC_OS03G27990-cb004),thermal shift delta Tm (LOC_OS03G50450-cb001),thermal shift delta Tm (LOC_OS03G50810-cb003),thermal shift delta Tm (LOC_OS04G35114-cb001),thermal shift delta Tm (LOC_OS04G38480-cb003),thermal shift delta Tm (LOC_OS04G41100-cb001)
C[C@H](CN(C)C)Oc1nc(Nc2cc3cccc(Cl)c3cn2)cnc1C#N,0.95 °C,1.48 °C,1.39 °C,0.39 °C,0.6 °C,0.34 °C,0.31 °C,1.68 °C,2.95 °C,2.26 °C,2.56 °C,0.35 °C,0.34 °C,1.56 °C,0.61 °C,0.13 °C,1.33 °C,1.48 °C,1.13 °C,0.28 °C
Cc1nc(Nc2cnn(C3CCNCC3)c2)nc2c1N(C)C(=O)c1cc3ccccc3cc1N2C,0.83 °C,1.06 °C,0.29 °C,0.05 °C,1.06 °C,0.51 °C,0.09 °C,1.07 °C,1.04 °C,-0.03 °C,2.86 °C,-0.12 °C,0.18 °C,1.89 °C,0.13 °C,0.69 °C,0.96 °C,1.48 °C,1.64 °C,0.38 °C
N#C/C(=C(/N)Sc1ccc(N)cc1)c1ccccc1C(F)(F)F,0.82 °C,0.59 °C,0.64 °C,-0.09 °C,-0.57 °C,0.23 °C,0.12 °C,0.32 °C,-0.1 °C,0.43 °C,-0.09 °C,0.03 °C,0.54 °C,-0.46 °C,0.47 °C,-0.3 °C,-0.02 °C,0.28 °C,0.37 °C,0.78 °C
COC(=O)[C@]12CCC(C)(C)C[C@H]1[C@H]1C(=O)C=C3[C@@]4(C)C=C(C#N)C(=O)C(C)(C)[C@@H]4CC[C@@]3(C)[C@]1(C)CC2 [Bardoxolone Methyl],–,-0.58 °C,–,-6.77 °C,-5.05 °C,-11 °C,0.28 °C,-2.07 °C,-4.67 °C,-0.5 °C,0.78 °C,-3.73 °C,-0.12 °C,-11.6 °C,-4.29 °C,-0.95 °C,-3.78 °C,-4.61 °C,-6.53 °C,-1.7 °C
"Nc1cc(C(F)(F)F)c(-c2cc(N3CCOCC3)nc(N3CCOCC3)n2)cn1 [Buparlisib (BKM120, NVP-BKM120)]",2.16 °C,0.57 °C,1.2 °C,0.16 °C,0.47 °C,0.27 °C,1.48 °C,0.84 °C,0.46 °C,0.37 °C,0.32 °C,-0.07 °C,0.3 °C,-0.03 °C,0.23 °C,0.11 °C,0.38 °C,0.31 °C,0.85 °C,0.22 °C
